# Compounds with a hit are over-represented: about 0.35% of the library has one in this group of screens.
# ERp5 inh: inhibitors of human ERp5; ERp5 insulin aggregation, absorbance 650 nm, 90 min; Q15084; inhibition, % at 9.99 µM; hit rate 0.05% among 350,000;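 active means mean replicate inhibition above about 25%, with every replicate also reaching it, limit read from the data, passing the limit was not always enough; inconclusive means only one of those two criteria met; inactive means neither criterion met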
# PDI inh: blocks human protein disulfide isomerase activity; P07237; PDI insulin aggregation turbidity, A650, 90 min; inhibition, % at 10 µM; hit rate 0.052% among 350,000; AID 588391;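 active means mean inhibition across replicates of 30% or more, whatever share of single replicates reach that level; inconclusive means mean inhibition below 30% while every single replicate reaches 30%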
# Target sequence (P07237 whole entry, looked up): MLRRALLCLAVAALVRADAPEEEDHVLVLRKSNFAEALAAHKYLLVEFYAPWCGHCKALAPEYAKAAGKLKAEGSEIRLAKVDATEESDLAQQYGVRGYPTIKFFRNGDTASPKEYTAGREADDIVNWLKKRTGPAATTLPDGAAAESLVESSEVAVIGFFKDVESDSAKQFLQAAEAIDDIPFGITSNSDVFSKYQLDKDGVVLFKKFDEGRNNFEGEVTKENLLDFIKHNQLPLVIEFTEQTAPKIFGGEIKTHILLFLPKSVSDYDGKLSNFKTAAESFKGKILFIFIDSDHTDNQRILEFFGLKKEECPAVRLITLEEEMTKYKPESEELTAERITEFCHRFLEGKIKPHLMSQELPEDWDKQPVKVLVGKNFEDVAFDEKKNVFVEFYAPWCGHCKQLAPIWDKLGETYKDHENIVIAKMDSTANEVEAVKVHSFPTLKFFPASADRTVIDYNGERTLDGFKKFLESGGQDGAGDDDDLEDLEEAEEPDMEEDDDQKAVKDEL
# PvdQ inh: blocks Pseudomonas aeruginosa PvdQ acylase activity | purified PvdQ acylase, fluorescence plate reader | inhibition, % at 10 µM | hit rate 0.063% among 340,000; in the data active means inhibition above about 30%, passing the limit was not always enough; inconclusive means no clear call, values can overlap the other calls
# ERAP1 inh: ERAP1 (human) enzyme inhibition. inhibition, % at 10.7 µM. hit rate 0.15% among 340,000. AID 652197. recombinant ERAP1, Leu-AMC fluorescence, 60 min;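 active means mean replicate inhibition of at least 30%, or all replicates individually reaching that 30% level; inactive means mean below 30% and not every replicate reaching it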
# Rtt109 Vps75: blocks Candida albicans Rtt109/Vps75 acetyltransferase activity; Q5AAJ8; purified Rtt109/Vps75, ThioGlo CoA-SH fluorescence, 4 h; inhibition, % at 34.9 µM; hit rate 0.16% among 330,000;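 active means inhibition of at least 50% in every replicate; inconclusive means best replicate reaches 50% inhibition but some replicates fall short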
# Hits are given with their value; – = inactive; ? = inconclusive; · = not tested or not shown.
SMILES,ERp5 inh,PDI inh,PvdQ inh,ERAP1 inh,Rtt109 Vps75
CNC[C@@H]1Oc2ccc(NS(=O)(=O)c3cccs3)cc2C(=O)N([C@H](C)CO)C[C@H]1C,–,·,·,–,·
CN(C(=O)c1cc2c(=O)n3ccccc3nc2n1C)C1CCCCC1,–,–,–,61,–
CC(=O)Nc1ccc(S(=O)(=O)Nc2nc3ccc(C)cc3s2)cc1,–,–,–,–,–
CN(C)C(CNC(=O)c1ccc(C(=O)c2ccccc2)cc1)c1ccccc1 (centres undefined),–,–,–,–,54
CN(C)c1nc2c(c(=O)[nH]c(=O)n2C)n1CCOc1ccccc1,–,–,–,–,–
CN(Cc1ccccc1F)c1ccc(S(=O)(=O)N2CCCC2)cn1,–,–,–,–,·
Cc1noc(C)c1NC(=O)Nc1ccc2c(c1)C(=O)N([C@@H](C)CO)C[C@H](C)[C@H](CN(C)CC1CC1)O2,–,·,·,–,·
O=C(Nc1ccc(Cl)cc1)N[C@H]1CC[C@@H](CCn2cc(C3(O)CCCC3)nn2)O[C@H]1CO,–,·,·,–,·
C[C@@H]1CN([C@@H](C)CO)C(=O)Cc2cc(NC(=O)Nc3ccc(C(F)(F)F)cc3)ccc2O[C@@H]1CN(C)Cc1ccc(Cl)c(Cl)c1,50,·,·,–,·
COc1cc(C(c2nnnn2C(C)(C)C)N2CCN(c3nc4ccccc4s3)CC2)ccc1O (centres undefined),·,–,–,·,65.8
CSS(=O)(=O)c1cccc2cccnc12,–,–,–,85.1,132.2
COc1ccc(S(=O)(=O)NCC(c2ccc(F)cc2)N2CCOCC2)cc1Br (centres undefined),–,30.5,–,–,–
CC1CCCC(NS(=O)(=O)c2cccc3nsnc23)C1C (centres undefined),–,–,–,–,55.3
CC(=O)C1=C(O)C(=O)N(CCc2c[nH]c3ccccc23)C1c1ccc(O)cc1 (centres undefined),·,46,–,·,–
C[C@@H]1CCCCO[C@@H](CN(C)C(=O)Nc2cccc3ccccc23)[C@H](C)CN([C@H](C)CO)C(=O)c2cc(NS(=O)(=O)c3ccc(Cl)cc3)ccc2O1,–,·,·,–,·
Cc1ccc(NC(=O)Nc2cc(C)on2)cc1,–,–,–,–,–
Cc1cccn2c(=O)c3cc(C(=O)NCC4CCCO4)c(=N)n(Cc4cccnc4)c3nc12 (centres undefined),–,–,–,105.3,–
CO[C@H]1CN(C)C(=O)c2cc(NC(=O)c3cnccn3)ccc2OC[C@H](C)N(C(C)=O)C[C@H]1C,–,·,·,–,·
CCN(CC)CCCNc1nc2ccccc2c2[nH]c3ccc(OC)cc3c12,–,60.0,–,–,–
CCOCCCNc1nc2nc3ccc(C)cn3c(=O)c2cc1C(=O)NCC1CCCO1 (centres undefined),–,–,–,57.3,–
COc1ccccc1C(=O)NCC(=O)N=Nc1c(O)n(C(C)C)c2ccccc12,–,–,–,–,63.6
O=C(O)C(Cc1ccccc1)N1C(=O)/C(=C/c2ccccc2)SC1=S (centres undefined),·,–,–,·,52.6
Cn1c(C(=O)N2CCOCC2)cc2c(=O)n3ccccc3nc21,–,–,–,57,–
CN1CCN(CC(=O)n2c3c(c4ccccc42)CCCC3)CC1,·,–,–,·,–
COc1cccc(OC)c1C(=O)Nc1cccc(-c2ccc(N3CCOCC3)nn2)c1,–,–,–,–,52
SMILES,ERp5 inh,PDI inh,PvdQ inh,ERAP1 inh,Rtt109 Vps75
Fc1ccc(CNCc2cccc(Br)c2)cc1,–,–,31.2,–,–
C[C@H](CO)N1C[C@H](C)[C@@H](CN(C)C(=O)C2CC2)Oc2cc(C#Cc3cccnc3)ccc2S1(=O)=O,–,·,·,–,·
COc1ccccc1NC(=O)N1CCCCN2[C@H](CO)[C@H](c3ccc(C#CC4CCCC4)cc3)[C@@H]2C1,–,·,·,–,·
C[C@@H]1CN([C@H](C)CO)C(=O)Cc2cc(NC(=O)Nc3cccc4ccccc34)ccc2O[C@H]1CN(C)Cc1ccc(C(F)(F)F)cc1,–,·,·,–,·
Oc1ccccc1/C=N/[n+]1ccccc1,–,–,–,97,–
CC(C)C(NC(=O)CCNC(=O)c1ccc([N+](=O)[O-])cc1)c1nc2ccccc2[nH]1 (centres undefined),–,–,–,67.0,–
Cc1cccn2c(=O)c3cc(C(=O)NCC4CCCO4)c(=N)n(CC4CCCO4)c3nc12 (centres undefined),–,–,–,82.2,–
Cc1ccc2c(c1)Oc1ccc(NC(=O)CCl)cc1C(=O)N2,·,92.1,–,·,–
Cc1ccc(C(=O)NCC(=O)OCC(=O)NC(C)C2CC3CCC2C3)cc1 (centres undefined),–,–,–,–,51.0
CC(C)C(NC(=O)c1ccc(F)cc1)C(=O)N1CCC1 (centres undefined),–,–,–,–,–
O=C(NCCCN1CCCC1=O)c1ccc(OC(F)(F)F)cc1,–,–,–,–,60.6
CCCCN(C(=O)C1=CC=CN2CCS(=O)(=O)N=C12)c1ccccc1,–,36.6,–,–,–
CCCC(=O)Nc1ccc2c(c1)C(=O)N(C)[C@H]1CC[C@H](CC(=O)NCC3CC3)O[C@H]1CO2,–,·,·,–,·
COc1ccccc1S(=O)(=O)Nc1ccc2c(c1)C(=O)N(C)C[C@H](OC)[C@H](C)CN[C@@H](C)CO2,–,·,·,·,·
C[C@@H]1CCCCO[C@@H](CN(C)Cc2ccc(C(=O)O)cc2)[C@H](C)CN([C@@H](C)CO)C(=O)c2cc(NC(=O)CCC(F)(F)F)ccc2O1,–,·,·,–,·
COc1ccc(NC(=O)C2CCCN(C(=O)NC3CCCCC3)C2)cc1OC (centres undefined),·,–,34.3,·,·
CO[C@@H]1CN(C)C(=O)c2cc(NC(=O)Nc3ccccc3)ccc2OC[C@@H](C)N(C(=O)Nc2c(C)noc2C)C[C@H]1C,–,·,·,–,·
COCC(=O)N(C)C[C@H]1Oc2cc(-c3ccc(F)cc3)ccc2S(=O)(=O)N([C@H](C)CO)C[C@H]1C,–,·,·,–,·
O=[N+]([O-])c1cccnc1Sc1ccc(Cl)cc1,–,–,47.2,–,–
CCCCS(=O)(=O)/C=C\C=C/S(=O)(=O)CCCC,·,–,–,·,149.0
COC(C(=O)Nc1ccnn1C1CCN(Cc2ccc(C)o2)CC1)c1ccccc1 (centres undefined),–,–,–,–,–
Cc1ccc(CN2C(=O)CCC2C(=O)NCCCN2CCC(C)CC2)cc1 (centres undefined),·,–,–,·,–
O=C1C[C@H](c2ccc(O)cc2)Oc2cc(O[C@@H]3O[C@H](CO)[C@@H](O)[C@H](O)[C@H]3O)cc(O[C@@H]3O[C@H](CO)[C@@H](O)[C@H](O)[C@H]3O)c21,–,39.0,–,–,–
O=C(O)C1C(c2ccccc2)C(C(=O)Oc2ccc(O)cc2)C1c1ccccc1 (centres undefined),·,46.0,–,·,–
CCC(=O)N1[C@@H]2c3cccc(=O)n3C[C@@H]2[C@@H](CO)[C@@H]1C(=O)NCc1ccccc1F,–,·,·,–,·
O=C(CCCN1C(=O)/C(=C\c2ccccc2)SC1=S)Nc1ccc(O)cc1C(=O)O,–,–,–,36.0,?
C/C=C/c1ccc([C@@H]2[C@@H](C#N)N(c3nc(CC)cs3)[C@@H]2CO)cc1,–,·,·,–,·
CC(C)NC(=O)N(C)C[C@@H]1Oc2ncc(-c3cc4ccccc4o3)cc2C(=O)N([C@H](C)CO)C[C@@H]1C,28.4,·,·,–,·
COCC(=O)N1C[C@@H](C)[C@H](OC)CN(C)C(=O)c2cc(NC(=O)Nc3cccc(F)c3)ccc2OC[C@@H]1C,–,·,·,–,·

# From PubChem BioAssay
